ChEMBL document CHEMBL4513216, “Probing the Open Global Health Chemical Diversity Library for Multistage-Active Starting Points for Next-Generation Antimalarials” (ACS Infect Dis, 2020)
In all, about 69,000 compounds went through this assay and about 8,600 (12%) showed an effect of 50% or more. The entries come from a sample that favours strong results as a whole.

System: Plasmodium berghei
Experiment: Screen against P. berghei liver stage (PbLuc), transformed with Luciferase, at 10uM
Assay type: functional, HepG2
Settings: tested at 10 uM

SMILES | INHIBITION [%]
Cc1ccc(C)c(NS(=O)(=O)c2cc3c(c(C(=O)O)c2)OCCO3)c1 | 38.8
Cc1n[nH]c(C2CN(C(=O)c3cc4c(s3)CCCC4)CCO2)n1 (stereo not given) | -1.14
CN(c1ncc(C(=O)Nc2ccccc2)c(N)n1)C1CCCCC1 | 47.2
CC(NC(=O)C1CCN(S(N)(=O)=O)CC1)c1cccc(OC(F)F)c1 (stereo not given) | 17
Fc1ccccc1CC1CCN(Cc2ccccn2)CC1 | 45.2
CC(Nc1cccc2c1OCCO2)C(=O)NC(N)=O (stereo not given) | -45.2
Cc1ccc(CN2CCC3(CC2)C(=O)Nc2ccccc23)s1 | 23.5
Nc1cc(C(=O)N2CCCC(C(=O)CCc3ccccc3)C2)ccn1 (stereo not given) | 49.3
O=C(CCc1nc(C2CC2)no1)c1ccc2c(c1)OCCO2 | -5.22
CN(C)S(=O)(=O)N1CCN(C(=O)c2cc(-c3ccc(Br)s3)n[nH]2)CC1 | 11.2
Cn1cccc1C(=O)N1CCC2(CCCN2S(C)(=O)=O)CC1 | 28.2
CN(Cc1noc(C2CC2)n1)C1CCN(CCn2cccn2)C1 (stereo not given) | -45.6
Cc1cccc(Oc2ccccc2CNC(=O)C2CCC(=O)NC2)c1 (stereo not given) | 37.9
CNC(=O)CCc1cc(C2CCCCN2C(C)C)nc(C)n1 (stereo not given) | 15.1
Cc1ccc(CNC(=O)CN2CCCCC2Cn2cncn2)s1 (stereo not given) | -1.14
CC(C)c1nc(C2CCCN2CC(=O)Nc2cccnc2)no1 (stereo not given) | -17.6
CN(CCCNC(=O)C1CCCN(C(N)=O)C1)S(C)(=O)=O (stereo not given) | 19.8
CCc1nc2n(n1)CC(NCc1cnn(Cc3ccccc3)c1)CC2 (stereo not given) | -2.19
Cc1c(C(C)Nc2ncnc3sccc23)cnn1C (stereo not given) | 55.5
O=C(NCc1ccc(F)cc1)NCC(O)(c1ccco1)C1CC1 (stereo not given) | 66.9
CCC[C@@H]1CN(c2ncnc3sccc23)C[C@H]1C(=O)O | -7.98
CCn1nc(C)cc1S(=O)(=O)N1CCC2(CCCN(C(C)C)C2=O)C1 (stereo not given) | 58.6

SMILES | INHIBITION [%]
CC(C)S(=O)(=O)C(C)C(=O)NCc1ccccc1COc1ccccc1 (stereo not given) | -4.12
CC1CCN(C(=O)[C@@H]2CC[C@@H]3[C@@H](CCN3c3ncc(F)cn3)O2)CC1 | 62.4
c1cc(CNCc2cccc3c2OCCO3)cc(Cn2cncn2)c1 | -8.41
CC1=CCN(S(=O)(=O)c2cccc(C(=O)N3CCCN(C)CC3)c2)CC1 | 14
CC(Cn1cccn1)NC(=O)C1=Cc2ccccc2OC1 (stereo not given) | -40.7
Cn1ncc(NC(=O)Cn2cc(-c3ccc(F)cn3)cn2)n1 | 77.9
COc1cccc2c1OCC(Cc1ccc(N)nc1C)C2 (stereo not given) | 6.83
Cc1cccc(CN(C(=O)NCc2ccccn2)C2CC2)c1 | 19.4
O=C(O)COc1ccc(Cl)cc1CN1CCC2(CCNCC2)CC1 | 5.46
Cn1cc(C(=O)N2CCCC(c3ccncc3)C2)cn1 (stereo not given) | -16.5
CC(C)(C)n1cc(C(=O)O)c(-c2ccc(F)cc2F)n1 | 68.3
COCCN1C[C@H](NC(=O)CCC(F)(F)F)[C@@H](C(C)C)C1 | 30.9
Cc1nc[nH]c1CN1C[C@H]2CC[C@@H](C1)N(C(=O)CCNS(C)(=O)=O)C2 | 26.8
O=C(c1cc[nH]n1)N(Cc1ccccc1)CC1CCC1 | 72.3
CC1(NC(=O)Cc2csc(NC(=O)c3ccccc3)n2)CCS(=O)(=O)C1 (stereo not given) | -14.2
COc1c(C)cnc(CN2CCOC(Cn3nc(C)cc3C)C2)c1C (stereo not given) | -21.7
Cc1nn(CN(CC(C)C)C2CC2)c(=O)c2noc(C)c12 | -199
CC(C)c1cc(C(=O)NCC2(C(N)=O)CCOCC2)nn1C(C)(C)C | 62.4
CCn1nc2c(cc1=O)CN(Cc1nc(-c3cccnc3)no1)CC2 | -56.575
CC(C)Nc1nc(N2CCCC2)nc2c1CN(S(C)(=O)=O)CC2 | -29
COCCc1noc(CN2CCCCC2Cn2cncn2)n1 (stereo not given) | 10.675
CNc1nc2cn(CCc3ccc(Cl)cc3)c(=O)c-2c[nH]1 | -15.5

SMILES | INHIBITION [%]
O=C(NC[C@@H]1CCCO1)c1cc(Br)cnc1N1CCCCC1 | 20.4
CN(CC(=O)NC(Cc1ccsc1)c1cccnc1)Cc1cccnc1 (stereo not given) | 64.6
Cc1cc(C(=O)N2CCc3nc(N4CCCC4)nc(C)c3CC2)c(C)o1 | 67.5
Cc1cccc(OCCC(=O)N2CCN(CC(=O)NC3CC3)CC2)c1C | 33.8
O=C(NCc1cccc(F)c1F)c1cc(CN2CCCC(O)C2)on1 (stereo not given) | 34.1
COCCC(=O)N1CCOCC2(CCN(Cc3cccs3)C2)C1 (stereo not given) | -5.31
CS(=O)(=O)N1Cc2ccccc2CC2(CCN(Cc3ccccc3)C2)C1 (stereo not given) | 55.7
CC(=O)NCc1cc(-c2cccs2)n(C2CCCC2)n1 | 1.74
O=C(CO)N1CCCn2nnc(Cn3cccn3)c2C1 | 12.1
CC(c1ccc(Cl)cc1)N1CCN(CCNS(C)(=O)=O)CC1 (stereo not given) | 53.5
Cc1ncn(CCNC(=O)Nc2ccc(F)c(Cl)c2)c(=O)c1C | 20.9
O=C(C1CC(c2cccc(F)c2)=NO1)N1CCc2ccccc21 (stereo not given) | -12.2
COc1ccc(C(C)NCc2scnc2C)cc1Cn1cccn1 (stereo not given) | 35.3
CN1CC[C@H](c2nnc(Cc3c[nH]c4ccccc34)o2)C1 | 24.9
Cc1nn(C)c2nc(-c3ccccn3)nc(NCCCOC(C)C)c12 | 5.46
COCCN1C(=O)[C@@H]2CC[C@H]1CN(C(=O)CCc1n[nH]c(C)c1C)C2 | 34.9
CCOC(=O)c1sc(NC(=O)COC)c(C#N)c1C | -30.8
Cc1ccc(C2CCCN(S(=O)(=O)N3CCOCC3)C2)nc1 (stereo not given) | 19.85
C[C@@H]1CN(C2CCN(c3ccccc3F)CC2)CC[C@]1(C)O | 7.31
CCn1ncc2[nH]c(-c3ccc(OC)c(COC)c3)nc21 | -45.8
Cc1ccc(-c2nn(-c3cccc(F)c3)cc2CN(C)CCO)o1 | 65.7
